# Screens as filed in PubChem.
# Rows were chosen to be rich in hits. Some 2.4% of all compounds tested hit in one or more screens of this group.
# Pol kappa inh-1 = qHTS for Inhibitors of Polymerase Kappa. AID 588579, 2011. DNA polymerase kappa (Homo sapiens), Q9UBT6. Potency, µM (top dose mostly 107 µM), for the others: at the top dose activity, negative = inhibition, usual class: inhibitors. purified Pol kappa, fluorescent DNA synthesis assay, 10 min. 400,000 tested, 0.53% active; also: potency is read from the fitted curve at half-maximal effect; % is scaled to controls: 0 for no effect and ±100 for the full control effect
#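 Kinetic fluorescence screen: compound preincubated 15 min RT with 10 nM enzyme; 50 nM substrate (final) initiates; reads at 0/10 min.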
# Pol eta inh-1 = qHTS for Inhibitors of Polymerase Eta; recombinant Pol eta, fluorescent DNA replication assay; DNA polymerase eta (Homo sapiens), Q9Y253; 390,000 tested, 1.2% active; Potency, µM (titrated, usually from 114 µM), for inactives: top-dose activity change, negative = inhibition, usual class: inhibitors; also: potency is read from the fitted curve at half-maximal effect; % is scaled to controls: 0 for no effect and ±100 for the full control effect
#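 Pol eta at 10 nM preincubated with compounds 15 min at room temperature; reaction started with fluorescent substrate (50 nM final) and read kinetically at 0 and 10 min.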
# WRN inhibitor = qHTS for Inhibitors of WRN Helicase. Bifunctional 3'-5' exonuclease/ATP-dependent helicase WRN (Homo sapiens), Q14191. WRN helicase unwinding, fluorescent forked duplex, kinetic. Potency, µM (highest dose often 114 µM), inactives show at the top dose activity change, negative = inhibition, hits mostly inhibitors. 360,000 tested, 0.46% active; also: potency is read from the fitted curve at half-maximal effect; % is scaled to controls: 0 for no effect and ±100 for the full control effect; nearly all actives have a fitted effect of over 55% in size
#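 Fluorescence dequenching readout, ex 525 nm/em 598 nm, kinetic mode: forked duplex DNA (100 nM final) with adjacent fluorophore and quencher unwound by WRN (20 nM final) with 2 mM ATP. Compound preincubation 15 min, room temperature.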
# FEN1 inh-1 = qHTS Assay for the Inhibitors of Human Flap endonuclease 1 (FEN1); P39748; Recombinant FEN1 flap cleavage, fluorescence, 15 min; Potency, µM (doses to about 114 µM), inactives show top-dose activity change, negative = inhibition, hits mostly inhibitors; 390,000 tested, 0.35% active; AID 588795, 2011; also: potency is read from the fitted curve at half-maximal effect; % is scaled to controls: 0 for no effect and ±100 for the full control effect; nearly all actives have a fitted effect of over 65% in size
#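 Compounds are tested as a concentration series against 10 nM FEN1; after a 15 min room-temperature preincubation, 50 nM substrate starts cleavage, with plate reads at 0 and 15 min. Normalized responses are fitted by a Hill equation.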
# Pol beta inh-1 = qHTS Assay for Inhibitors of DNA Polymerase Beta; Potency, µM (titrated, usually from 114 µM), without a hit: top-dose activity change, negative = inhibition, hits mostly inhibitors; P06746; 340,000 tested, 1.3% active; AID 485314, 2010; Pol beta primer extension/strand displacement, fluorescence kinetic; also: potency is read from the fitted curve at half-maximal effect; % is scaled to controls: 0 for no effect and ±100 for the full control effect
#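 Homogeneous kinetic assay of primer extension and strand displacement by 10 nM Pol beta, preincubated 15 min at room temperature with compound before 50 nM substrate (final) was added. Read at 0 and 10 min; four-parameter Hill fit.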
# POLI inh = qHTS for Inhibitors of Polymerase Iota. 390,000 tested, 1% active. DNA polymerase iota (Homo sapiens), Q9UNA4. Potency, µM (titrated, usually from 115 µM), inactives show at the top dose activity, negative = inhibition, actives largely listed as inhibitors. Pol iota fluorescent replication assay, 10 min; also: potency is read from the fitted curve at half-maximal effect
# Target sequence (Q9UNA4 whole entry, looked up): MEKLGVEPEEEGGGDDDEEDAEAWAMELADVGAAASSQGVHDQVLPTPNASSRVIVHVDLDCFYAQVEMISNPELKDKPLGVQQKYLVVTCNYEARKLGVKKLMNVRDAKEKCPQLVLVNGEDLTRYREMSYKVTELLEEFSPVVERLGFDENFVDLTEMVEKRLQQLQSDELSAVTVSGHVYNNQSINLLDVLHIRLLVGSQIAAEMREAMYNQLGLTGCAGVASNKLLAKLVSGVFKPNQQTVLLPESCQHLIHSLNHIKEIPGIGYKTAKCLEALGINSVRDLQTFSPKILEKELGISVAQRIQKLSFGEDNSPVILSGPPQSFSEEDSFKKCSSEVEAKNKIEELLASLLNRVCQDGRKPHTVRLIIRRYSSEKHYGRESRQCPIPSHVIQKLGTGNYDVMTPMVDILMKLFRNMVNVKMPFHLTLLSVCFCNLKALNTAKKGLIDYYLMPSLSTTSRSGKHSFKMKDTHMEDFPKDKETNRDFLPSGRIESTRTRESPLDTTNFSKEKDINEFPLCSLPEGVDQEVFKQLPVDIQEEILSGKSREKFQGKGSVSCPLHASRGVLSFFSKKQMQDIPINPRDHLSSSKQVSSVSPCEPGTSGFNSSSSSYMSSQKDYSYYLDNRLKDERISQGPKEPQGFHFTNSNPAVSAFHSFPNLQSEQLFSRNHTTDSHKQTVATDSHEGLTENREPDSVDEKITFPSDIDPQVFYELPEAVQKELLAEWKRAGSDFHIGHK
#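 Pol iota at 10 nM preincubated 15 min with compounds at room temperature; reaction started with fluorescent substrate, 50 nM final. Fluorescence read kinetically at 0 and 10 min; buffer-only wells as negative control.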
# Pol beta inh-2 = Inhibitors of DNA Polymerase Beta: Hit validation; 250 tested, 87% active; Pol beta primer extension/strand displacement, fluorescence kinetic; shares compounds with Pol beta inh-1; AID 540280, 2011; Potency, µM, actives largely listed as inhibitors; calls by dose curve; also: potency is read from the fitted curve at half-maximal effect
# Klenow inh = Inhibitors of DNA Polymerase Beta: Hit Validation in Klenow Fragment Assay; 250 tested, under 10 active; shares compounds with Pol beta inh-1; Klenow exo- polymerase counter-screen, fluorescent DNA substrate; AID 540300, 2011; activity change, negative = inhibition, % at 57.1 µM
# HIV RT inh = Inhibitors of DNA Polymerase Beta: Hit Validation in HIV-RT Assay. shares compounds with Pol beta inh-1. HIV-1 RT polymerase activity, counter-screen. activity % (negative = inhibition, positive = activation), % at 57.1 µM. 250 tested, under 10 active
# POLB inh gel = Inhibitors of DNA Polymerase Beta: Hit Validation in Radiolabeled Extension Assay; shares compounds with Pol beta inh-1; radiolabeled primer extension gel assay, phosphorimager; inhibition, % at 10 µM; 110 tested, 91% active; AID 540325, 2011;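 active = inhibition at 10 µM of 30% or more; inconclusive = no clear call, values can overlap the other calls; inactive = inhibition at 10 µM under 30%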
# Pol iota confirm = qHTS for Inhibitors of Polymerase Iota: Confirmatory Assay for Cherry-picked Compounds. Potency, µM, hits mostly inhibitors. 1,500 tested, 77% active. Pol iota primer extension, TAMRA/BHQ fluorescence. AID 720496, 2013. shares compounds with Pol kappa inh-1; also: potency is read from the fitted curve at half-maximal effect
# Pol kappa inh-2 = qHTS for Inhibitors of Polymerase Kappa: Confirmatory Assay for Cherry-picked Compounds; shares compounds with Pol eta inh-1; purified Pol-kappa, fluorescent strand-displacement substrate; Potency, µM, usual class: inhibitors; 920 tested, 76% active; also: potency is read from the fitted curve at half-maximal effect
# Pol eta inh-2 = qHTS for Inhibitors of Polymerase Eta: Confirmatory Assay for Cherry-picked Compounds. shares compounds with Pol eta inh-1. Pol eta primer extension, TAMRA/BHQ fluorescence, 10 min. Potency, µM, actives largely listed as inhibitors. 2,600 tested, 64% active. AID 720502, 2013; also: potency is read from the fitted curve at half-maximal effect
# FEN1 inh-2 = qHTS Assay for the Inhibitors of FEN1: Confirmatory Assay for Cherry-picked Compounds; 880 tested, 79% active; Potency, µM, hits mostly inhibitors; FEN1 flap cleavage, TAMRA/BHQ2 fluorogenic DNA substrate; shares compounds with FEN1 inh-1; AID 720498, 2013; also: potency is read from the fitted curve at half-maximal effect; nearly all actives have a fitted effect of over 60% in size
# The depositor's hits bear a star; ? = inconclusive; . = no result given; [ ] = another dose, or the depositor's remark. Unless noted, calls follow the shape of the dose curve; as a rule, active = well fitted curve in the direction sought with a large enough effect; inconclusive = small, poorly fitted or top-dose-only effect, or another doubt; inactive = no such curve, though single readings can be large; an effect the other way counts as inactive or inconclusive.
SMILES,Pol kappa inh-1,Pol eta inh-1,WRN inhibitor,FEN1 inh-1,Pol beta inh-1,POLI inh,Pol beta inh-2,Klenow inh,HIV RT inh,Pol iota confirm,Pol kappa inh-2,Pol eta inh-2,others
O=C(Nc1nc(-c2cc3ccccc3oc2=O)cs1)c1ccco1,-8.7%,?,-15.6%,-28.9%,8.91µM*,-12.0%,20*,-20.2,42.9,?,.,.,POLB inh gel=40.9*
Cc1cc(C)cc(N2CCn3c2nc2c3c(=O)n(CCCc3ccccc3)c(=O)n2C)c1,6.8%,-1.2%,.,5.9%,14.7%,12.3%,.,.,.,.,.,.,
O=c1c2c3c(sc2[nH]c(=S)n1Cc1ccco1)CCC3,?,20µM*,?,?,8.91µM*,17.8µM*,15.8*,-12.0,-2.8,42.3*,.,42.6*,
O=C(Cn1cnc2scc(-c3cccc([N+](=O)[O-])c3)c2c1=O)NCc1ccco1,79.4µM*,20µM*,?,-31.3%,10µM*,20µM*,15.8*,-12.4,?,47.4*,47.4*,60.1*,
CC1=NN(c2ccc(C)c(C)c2)C(=O)/C1=C\C=C\c1ccc([N+](=O)[O-])o1,50.1µM*,39.8µM*,4.1%[11.6 µM],-29.1%,7.08µM*,11.2µM*,31.6*,-19.2,17.4,42.3*,.,53.6*,POLB inh gel=98.6*
O=C1N=c2ccccc2=C1c1sc(Nc2ccc(O)cc2)nc1O,35.5µM*,31.6µM*,?,?,20µM*,8.91µM*,7.94*,-37.8,6.0,47.4*,16.8*,?,FEN1 inh-2=75.7*
O=C(CSc1ccsc1[N+](=O)[O-])N1CCN(c2ccc(Cl)cc2)CC1,?,28.2µM*,-9.4%[11.6 µM],10.6%,14.1µM*,28.2µM*,39.8*,-26.9,62.2,.,.,?,
CCOC(=O)c1c[nH]c2cc(OCC(C)C)c(OCC(C)C)cc2c1=O,8.0%[19.4 µM],.,.,.,.,.,.,.,.,.,.,.,
CN(C)/[N+]([O-])=N/Oc1cc(F)c([N+](=O)[O-])cc1[N+](=O)[O-],-18.5%,.,.,?,.,?,.,.,.,.,.,.,
CCC(=O)Nc1nnc(S(=O)(=O)N(C)Cc2ccccc2)s1,-6.1%,-7.3%,.,-2.7%,12.1%,-5.3%,.,.,.,.,.,.,
O=C(CCC1N=C2c3ccccc3N=C(SCc3cccc(Cl)c3)N2C1=O)NCCc1ccccc1 (centres undefined),-7.0%,-20.7%,.,-17.9%,19.2%,-7.0%,.,.,.,.,.,.,
COc1ccc(CN(C)CC(=O)Nc2c(C)cccc2C)c(OC)c1,-8.6%,0.9%,2.0%,1.0%,1.4%,118.4%,.,.,.,.,.,.,
Cn1c(=O)c(=O)n(C)c2cc(N3CCCC3)c(NC(=O)c3ccccc3Cl)cc21,18.8%,-3.1%,.,?,25.5%,29.3%,.,.,.,.,.,.,
Cc1ccc(C=C2C=C(c3ccccc3)OC2=O)cc1,.,3.1%,2.1%,.,.,.,.,.,.,.,.,.,
CCCN(C(=O)c1cc2c(s1)CCC2)c1c(N)n(Cc2ccccc2)c(=O)[nH]c1=O,?,25.1µM*,-34.3%,-1.9%,10µM*,?,22.4*,-13.2,-8.7,?,.,75.7*,POLB inh gel=90.6*
O=C(CSc1ccccn1)Nc1ccc2c(c1)C(=O)c1ccccc1C2=O,-23.9%,?,39.8µM*,?,8.91µM*,2.8%,11.2*,-25.6,23.7,53.2*,59.7*,60.1*,
Cc1cc(C)n2c(SC/C(O)=C(\C#N)c3nc4ccccc4[nH]3)nnc2n1,44.7µM*,3.16µM*,?,?,17.8µM*,11.2µM*,35.5*,5.1,-3.7,.,.,75.7*,POLB inh gel=100.0*
CCc1ccc2occ(CC(=O)Nc3c(C(=O)Nc4ccc(OC)cc4)oc4ccccc34)c2c1,-15.3%,-18.7%,.,-11.8%,-26.9%,28.4%,.,.,.,.,.,.,
N#Cc1c(NC(=O)CSc2ncnc3sccc23)oc(-c2ccco2)c1-c1ccco1,44.7µM*,14.1µM*,?,?,10µM*,?,28.2*,-19.9,-1.7,42.3*,6.7*,19*,POLB inh gel=92.8*;FEN1 inh-2=67.5*
CC1=C(C(=O)OC(C)C)C(c2ccc(Cl)cc2)n2c(s/c(=C\c3ccc(OCC(=O)O)cc3)c2=O)=N1 (centres undefined),-30.9%,8.91µM*,-10.6%[11.6 µM],?,3.55µM*,?,7.08*,-6.2,19.4,37.7*,.,60.1*,FEN1 inh-2=67.5*
O=[N+]([O-])c1ccc(-c2ccc(/C=N/c3c(-c4ccco4)nc4ccccn34)o2)cc1,-7.8%,-16.2%,-7.1%,8.8%,3.8%,-18.3%,.,.,.,.,.,.,
